Measured values as given in PubChem BioAssay AID1053124 (Broad Institute, 2014).
Entries with a potency or affinity are not part of this list. Unmarked numbers belong to inactive results.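 Rule for the calls: active = cell killing whose fitted half-effect concentration is at most twice the top valid dose tested; inconclusive = flat curve with 30 to 70% killing, or a poor fit; inactive = effect in the rising direction, plus the rest.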

Experiment: A549 cell cytotoxicity, dose response, cytotoxicity control, ATP luminescence, cherry-pick, set 2 (AID 1053124);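 note: 0% = neutral control wells and -100% = mitoxantrone 10 µM positive control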
Settings: A549 viability, ATP luminescence (CellTiter-Glo), 72 h; series mostly up to 26 µM; activity change, negative = cytotoxicity: at the top concentration

**Q.** With `CCCn1c(=N)c(S(=O)(=O)c2ccccc2)cc2c(=O)n3ccccc3nc21` as the compound, how does the “activity change, negative = cytotoxicity” value read?
**A.** The value was -7.19%.

**Q.** With `COc1ccc(Br)c(Cn2c(C)c(C(=O)NCc3ccc4c(c3)OCCO4)sc2=O)c1` as the compound, how does the “activity change, negative = cytotoxicity” value read?
**A.** The value was -2.12%.

**Q.** For `Cc1ccc(S(=O)(=O)Nc2ccc(Nc3ccccc3)cc2)cc1`, which “activity change, negative = cytotoxicity” value is on record?
**A.** The value was -4.17%.

**Q.** Which “activity change, negative = cytotoxicity” value does the source give for `Cc1cc(OC(=O)c2ccccc2Cl)ccc1N1C(=O)CCC1=O` here?
**A.** The value was -0.659%.

**Q.** For `Cc1ccc2[nH]c3ccccc3c(=O)c2c1`, which “activity change, negative = cytotoxicity” value is on record?
**A.** The value was -6.97%.

**Q.** With `COCCN1C=C(C(=O)OC)C(c2ccc(Cl)cc2)C(C(=O)OC)=C1` as the compound, how does the “activity change, negative = cytotoxicity” value read?
**A.** The value was -8.61%.

**Q.** Which “activity change, negative = cytotoxicity” value does the source give for `CCN1C=C(C(=O)OC)C(c2cccc(OC)c2OC)C(C(=O)OC)=C1` here?
**A.** The value was -4.62%.

**Q.** For `CCCN1CCN(C(=O)c2ccc(CS(=O)c3ccc(Br)cc3)o2)CC1` (stereo not given), which “activity change, negative = cytotoxicity” value is on record?
**A.** Its value is -6.12%.

**Q.** Which “activity change, negative = cytotoxicity” value does the source give for `O=C(CCCN1C(=O)CSc2ncccc21)N1CCN(Cc2ccccc2)CC1` here?
**A.** Its value is -2.8%.

**Q.** Which “activity change, negative = cytotoxicity” value does the source give for `Cc1ccc(NC(=O)Nc2ccnc(-c3cccnc3)n2)cc1` here?
**A.** Its value is -21.1%.

**Q.** For `CCOc1ccc2nc(NCCCNC(=O)c3cc(OC)c(OC)c(OC)c3)c(C#N)cc2c1`, which “activity change, negative = cytotoxicity” value is on record?
**A.** The value was -8.1%.

**Q.** With `O=C(O)c1ccc(N2N=C(c3ccccc3)CC2c2ccccc2)cc1` (stereo not given) as the compound, how does the “activity change, negative = cytotoxicity” value read?
**A.** The value was -7.85%.

**Q.** With `COc1ccccc1OCc1ccc(C(=O)N(C)c2ccccc2)o1` as the compound, how does the “activity change, negative = cytotoxicity” value read?
**A.** Its value is -0.768%.

**Q.** With `CCOC1=NN(c2ncc(C(F)(F)F)cc2Cl)C(=O)C1` as the compound, how does the “activity change, negative = cytotoxicity” value read?
**A.** Its value is -4.45%.

**Q.** For `CC/C(C)=N\Nc1nc(-c2cc3cc(OC)ccc3oc2=O)cs1`, which “activity change, negative = cytotoxicity” value is on record?
**A.** The value was -4.33%.

**Q.** Which “activity change, negative = cytotoxicity” value does the source give for `Cn1nc(-c2ccc(Cl)cc2)c2cc(C(=O)N3CCN(c4ccccc4)CC3)sc21` here?
**A.** Its value is -7.43%.

**Q.** For `O=C(O)c1cccc(NC(=O)c2cn(-c3ccccc3)nc2-c2cccc(Br)c2)c1`, which “activity change, negative = cytotoxicity” value is on record?
**A.** Its value is -14.8%.

**Q.** With `CCOc1ccc(-n2c(SCC(=O)Nc3nccs3)nnc2-c2ccoc2C)cc1` as the compound, how does the “activity change, negative = cytotoxicity” value read?
**A.** The value was -10.2%.

**Q.** With `CC(C)CCN1C(=O)c2cccc3c(N)ccc(c23)C1=O` as the compound, how does the “activity change, negative = cytotoxicity” value read?
**A.** Its value is 5.3%.

**Q.** With `COCCNC(=O)c1cc2c(=O)n3cccc(C)c3nc2n(Cc2ccncc2)c1=N` as the compound, how does the “activity change, negative = cytotoxicity” value read?
**A.** The value was -13.4%.

**Q.** For `CC(=O)N=c1c(C#N)cc2c(=O)n3ccccc3nc2n1CCCOC(C)C`, which “activity change, negative = cytotoxicity” value is on record?
**A.** The value was -4.8%.

**Q.** Which “activity change, negative = cytotoxicity” value does the source give for `CSc1ccc(Cn2c(C)c(C(=O)NCc3cccc(Cl)c3)sc2=O)cc1` here?
**A.** The value was -3.84%.

**Q.** Which “activity change, negative = cytotoxicity” value does the source give for `COc1ccc(C2C(C#N)=C(N)Oc3cc(O)ccc32)cc1Cl` (stereo not given) here?
**A.** The value was -5.72%.

**Q.** With `C=CCn1c(=N)c(C#N)cc2c(=O)n3ccccc3nc21` as the compound, how does the “activity change, negative = cytotoxicity” value read?
**A.** The value was -0.422%.

**Q.** For `COc1ccccc1N1CCN(C2CCC(C)CC2)CC1` (stereo not given), which “activity change, negative = cytotoxicity” value is on record?
**A.** Its value is -4.68%.

**Q.** Which “activity change, negative = cytotoxicity” value does the source give for `COc1ccc(S(=O)(=O)N2CCCC2CNC(=O)C(=O)NC2CCCC2)cc1` (stereo not given) here?
**A.** Its value is -9.97%.

**Q.** For `CCN(CC)CCN1C2=C(C(=O)CC(C)(C)C2)C(c2cccc(F)c2)C2=C1CC(C)(C)CC2=O`, which “activity change, negative = cytotoxicity” value is on record?
**A.** Its value is -12.3%.

**Q.** Which “activity change, negative = cytotoxicity” value does the source give for `O=C(O)c1[nH]c2ccccc2c1C(c1cc(Br)ccc1O)c1c(C(=O)O)[nH]c2ccccc12` here?
**A.** Its value is 2.61%.

**Q.** Which “activity change, negative = cytotoxicity” value does the source give for `C=CCc1c(O)c(CC)cc2c(C)cc(=O)oc12` here?
**A.** The value was -7.59%.

**Q.** Which “activity change, negative = cytotoxicity” value does the source give for `Cc1c(C(=O)NCc2cccc(C(F)(F)F)c2)sc(=O)n1Cc1ccc(C(=O)N(C)C)cc1` here?
**A.** The value was 3.24%.

**Q.** With `O=C(c1cccc(Cl)c1)N1CCC(=O)N(C(COCc2ccccc2)Cc2ccccc2)CC1` (stereo not given) as the compound, how does the “activity change, negative = cytotoxicity” value read?
**A.** Its value is -0.569%.

**Q.** Which “activity change, negative = cytotoxicity” value does the source give for `Cc1ccc2nc3c(cc(C(=O)NCc4ccccc4)c(=N)n3CCCn3ccnc3)c(=O)n2c1` here?
**A.** The value was -10.2%.

**Q.** With `N#Cc1c(NCCCO)nc(NCc2ccccc2)c2c1CCN(Cc1ccccc1)C2` as the compound, how does the “activity change, negative = cytotoxicity” value read?
**A.** The value was 0.764%.

**Q.** With `N#C/C(=C\c1ccc(N2CCOCC2)o1)C(=O)NCCc1ccccc1` as the compound, how does the “activity change, negative = cytotoxicity” value read?
**A.** Its value is -8.25%.

**Q.** For `Cc1cc(-n2c(=O)c(C#N)cc3c(=O)n4cccc(C)c4nc32)no1`, which “activity change, negative = cytotoxicity” value is on record?
**A.** Its value is -6.24%.

**Q.** With `CC(=O)Oc1ccc2cc(-c3nc4ccccc4n3C)c(=O)oc2c1` as the compound, how does the “activity change, negative = cytotoxicity” value read?
**A.** The value was -18.8%.

**Q.** Which “activity change, negative = cytotoxicity” value does the source give for `CCc1nc2ccc(C(=O)NCCc3c[nH]c4ccccc34)cn2c1N(C=O)CCC(C)C` here?
**A.** Its value is -8.29%.

**Q.** With `O=C(C1=NN(c2ccccc2)C2C(=O)N(c3ccccc3)C(=O)C12)c1ccccc1` (stereo not given) as the compound, how does the “activity change, negative = cytotoxicity” value read?
**A.** The value was 7.8%.

**Q.** Which “activity change, negative = cytotoxicity” value does the source give for `CCOC(=O)c1c2ccc(OCC(=O)NN)cc2n2ccccc12` here?
**A.** Its value is -10.5%.

**Q.** For `[O-]/[N+](=C/c1ccccc1)c1ccccc1`, which “activity change, negative = cytotoxicity” value is on record?
**A.** Its value is 1.21%.
